± gives the standard deviation.
Key:
Details in all cases: modulator concentration 10 µM
[1] = tested on: RAW-Dual (murine macrophage reporter line); assay: NF-kB reporter (SEAP) activity fold change vs agonist alone; higher = enhanced NF-kB activity
Procedure, shortened: (§1)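 RAW-Dual murine macrophage reporter cells were plated at 50 000 per well in 384-well plates, pin-transferred compound to 10 μM final, and pre-incubated for 1 hour at 37 °C before a PRR agonist was added and the cells incubated overnight. NF-κB activity was read from supernatant SEAP with QUANTI-Blue at 620 nm absorbance, and IRF activity from Lucia luciferase with QUANTI-Luc by luminescence. Each signal was expressed as fold change by dividing by the mean agonist-only control on the same plate. Two replicate plates were averaged, with errors obtained by propagation.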

[2] = tested on: RAW-Dual (murine macrophage reporter line); assay: IRF reporter (Lucia luciferase) activity fold change vs agonist alone; higher = enhanced IRF activity
Procedure, shortened: as §1

[3] = tested on: RAW-Dual (murine macrophage reporter line); assay: viability score (confluency relative to resting cells, overnight) (fraction); higher = more viable, active = viable (0.7 or more)
Procedure, shortened: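 RAW-Dual macrophages in 384-well plates were incubated overnight with compound, final concentration 10 μM. Confluency images from IncuCyte were processed in IncuCyte software into two masks covering all imaged wells. The viability score is each well's confluency relative to resting cells, and a compound met the cutoff when both masks exceeded 70% of resting cells.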

[4] = agonist: CpG ODN 1826 0.5 ug/mL

Row | SMILES | NF-kB reporter [1, 4] | NF-kB reporter ([1]; agonist: LPS 0.1 ug/mL) | NF-kB reporter ([1]; agonist: MPLA […]) | IRF reporter ([2]; agonist: 3'3'-cGAMP 10 ug/mL) | IRF reporter ([2]; agonist: LPS 0.1 ug/mL) | IRF reporter ([2]; agonist: MPLA […]) | viability score [3]
1 | CS(=O)(=O)N(CC(=O)NCCSCc1cccc(Cl)c1)c1ccc(Cl)cc1 | 0.893 ± 0.093 | 0.962 ± 0.079 | 0.964 ± 0.044 | 0.904 ± 0.13 | 1.07 ± 0.062 | 0.902 ± 0.081 | 1 (active)
2 | COC(=O)C1=C(C)NC(C)=C(C(=O)OCCN2CCN(C(c3ccccc3)c3ccccc3)CC2)C1c1cccc([N+](=O)[O-])c1.Cl.Cl (configuration not stated) | 0.241 ± 0.082 | 0.588 ± 0.22 | 0.799 ± 0.051 | 0.132 ± 0.008 | 0.888 ± 0.27 | 1.32 ± 0.18 | 0.975 (active)
3 | O=c1ccc(-c2ccncc2)nn1CC1CCN(CC(F)(F)F)CC1 | 0.924 ± 0.046 | 0.973 ± 0.077 | 0.955 ± 0.051 | 0.858 ± 0.043 | 0.884 ± 0.07 | 0.832 ± 0.17 | 0.964 (active)
4 | CC1CCc2cc(F)cc3c(=O)c(C(=O)O)cn1c23 (configuration not stated) | 0.961 ± 0.13 | 1.01 ± 0.074 | 1.01 ± 0.066 | 0.955 ± 0.066 | 0.872 ± 0.031 | 0.86 ± 0.16 | 0.999 (active)
5 | C[C@@H]1CCN(C(=O)CC#N)C[C@@H]1N(C)c1ncnc2[nH]ccc12.O=C(O)CC(O)(CC(=O)O)C(=O)O | 1.05 ± 0.29 | 0.628 ± 0.047 | 0.885 ± 0.06 | 0.182 ± 0.0066 | 0.366 ± 0.056 | 0.507 ± 0.1 | 0.603 (inactive)
6 | CN1C(=O)C(=C2SC(=S)N(C(CCC(=O)O)C(=O)O)C2=O)c2ccccc21 (configuration not stated) | 0.793 ± 0.053 | 1.02 ± 0.07 | 0.845 ± 0.064 | 0.942 ± 0.035 | 1.28 ± 0.086 | 1.03 ± 0.093 | 1.01 (active)
7 | CCCC(=O)Nc1ccc(OCC(O)CNC(C)C)c(C(C)=O)c1.Cl (configuration not stated) | 1.14 ± 0.1 | 1.03 ± 0.05 | 0.983 ± 0.022 | 0.94 ± 0.054 | 1.01 ± 0.12 | 0.864 ± 0.11 | 0.999 (active)
8 | O=C(Nc1nccs1)c1ccc2c(c1)C(=O)N(C1CCCCC1)C2=O | 1.09 ± 0.086 | 1.05 ± 0.096 | 0.878 ± 0.052 | 0.979 ± 0.032 | 1.57 ± 0.22 | 1.21 ± 0.21 | 1 (active)
9 | COc1cccc(C2Nc3ccccc3-c3nnc(SC)nc3O2)c1OCC(=O)O (configuration not stated) | 0.989 ± 0.099 | 0.988 ± 0.054 | 0.864 ± 0.082 | 1.03 ± 0.068 | 1.65 ± 0.11 | 1.24 ± 0.076 | 1 (active)
10 | CC(C)CC(C(=O)Nc1cccc(O)c1)N1C(=O)c2ccccc2C1=O (configuration not stated) | 0.947 ± 0.076 | 1.04 ± 0.099 | 1.16 ± 0.083 | 1.04 ± 0.04 | 1.64 ± 0.15 | 1.63 ± 0.14 | 0.913 (active)
11 | CC(C)Oc1ccc(C(=O)N2CCC(c3ccccc3)S(=O)(=O)CC2)cc1 (configuration not stated) | 0.906 ± 0.061 | 1.07 ± 0.098 | 0.876 ± 0.049 | 0.928 ± 0.049 | 1.13 ± 0.069 | 1.09 ± 0.092 | 0.992 (active)
12 | CCOC(=O)Nc1nc(C)c(C(C)=O)s1 | 0.763 ± 0.059 | 0.872 ± 0.046 | 1.12 ± 0.098 | 0.996 ± 0.058 | 1.35 ± 0.081 | 1.44 ± 0.14 | 1.02 (active)
13 | CN1C(=O)C(=NNC(=O)c2ccccc2Cl)c2cc(Br)cc(Br)c21 | 1.13 ± 0.091 | 0.997 ± 0.081 | 1.03 ± 0.057 | 0.897 ± 0.15 | 1.12 ± 0.078 | 1.01 ± 0.32 | 1 (active)
14 | Cc1ccc(S(=O)(=O)n2c(C)nc3ccccc32)cc1 | 1.13 ± 0.22 | 1 ± 0.18 | 0.897 ± 0.089 | 0.969 ± 0.025 | 1.2 ± 0.13 | 1.27 ± 0.13 | 0.959 (active)
15 | CC(=O)N1CCN(c2ccc(OCC3COC(Cn4ccnc4)(c4ccc(Cl)cc4Cl)O3)cc2)CC1 (configuration not stated) | 0.669 ± 0.058 | 1.1 ± 0.085 | 1.08 ± 0.023 | 1.07 ± 0.059 | 1.14 ± 0.12 | 1.18 ± 0.11 | 0.92 (active)
16 | COc1c2occc2cc2ccc(=O)oc12 | 1.44 ± 0.21 | 1.21 ± 0.11 | 0.907 ± 0.051 | 0.91 ± 0.029 | 1.3 ± 0.15 | 1.04 ± 0.08 | 0.989 (active)
17 | CC(=NOCON=C(C)c1ccc(F)cc1F)c1ccc(F)cc1F | 0.843 ± 0.067 | 0.907 ± 0.062 | 0.974 ± 0.086 | 0.991 ± 0.05 | 1.39 ± 0.085 | 1.53 ± 0.15 | 1 (active)
18 | C=CCNc1oc(Cc2cccc3ccccc23)nc1C#N | 0.818 ± 0.039 | 1.04 ± 0.091 | 1.13 ± 0.062 | 0.731 ± 0.036 | 1.16 ± 0.25 | 1.28 ± 0.4 | 0.952 (active)
19 | O=c1c(CN2CCC(O)(c3ccc(Br)cc3)CC2)coc2ccccc12 | 0.712 ± 0.056 | 0.953 ± 0.059 | 1.07 ± 0.066 | 0.676 ± 0.032 | 1.07 ± 0.14 | 0.85 ± 0.12 | 1.01 (active)
20 | CN1C2CCCC1CC(NC(=O)c1nn(C)c3ccccc13)C2.Cl (configuration not stated) | 0.712 ± 0.31 | 0.879 ± 0.044 | 0.984 ± 0.069 | 0.873 ± 0.034 | 1.13 ± 0.16 | 1.03 ± 0.19 | 0.998 (active)
21 | O=C(NC1CCCCC1)N(Cc1cnc2ccccn12)c1ccccc1 | 1.01 ± 0.1 | 1.14 ± 0.088 | 1.15 ± 0.059 | 0.997 ± 0.044 | 1.06 ± 0.053 | 1.05 ± 0.16 | 0.995 (active)
22 | CC1CCC2C(C)(C)C3CC12CCC3(C)O (configuration not stated) | 1.04 ± 0.081 | 0.883 ± 0.11 | 0.965 ± 0.094 | 0.999 ± 0.052 | 1.15 ± 0.16 | 1.25 ± 0.23 | 1.05 (active)
23 | N#CC(=Cc1ccc(-c2ccc(Cl)cc2)o1)C(N)=O | 0.783 ± 0.062 | 0.875 ± 0.14 | 1.13 ± 0.1 | 1.07 ± 0.049 | 1.43 ± 0.1 | 1.63 ± 0.18 | 1.02 (active)
24 | COc1cc(C)n(CCNC(=O)c2ccccc2C(F)(F)F)c(=O)c1 | 0.904 ± 0.039 | 0.933 ± 0.076 | 1.12 ± 0.06 | 1.03 ± 0.055 | 1.34 ± 0.28 | 1.51 ± 0.4 | 0.941 (active)
25 | Nc1ncnc2c1ncn2[C@@H]1O[C@H](CO)[C@@H](O)[C@@H]1O.O | 1.09 ± 0.064 | 1.02 ± 0.065 | 0.997 ± 0.058 | 0.714 ± 0.026 | 1.04 ± 0.13 | 1.18 ± 0.14 | 0.991 (active)
26 | Cc1ccccc1C(=O)Nc1ccc(C(=O)N2CCCC(N(C)C)c3ccccc32)cc1 (configuration not stated) | 1.05 ± 0.27 | 1 ± 0.05 | 0.929 ± 0.065 | 0.94 ± 0.046 | 1.15 ± 0.18 | 1.17 ± 0.13 | 1 (active)
